Records with an inconclusive call do not appear. The source made the active and inactive calls. Calls come from the whole dose curve; as a rule, active = well fitted cell-killing curve with a large enough effect in the repeat runs; inconclusive = weak or mixed curves, or effect the other way; inactive = no such curve, though single readings can be large or run the other way.
assay: qHTS assay to identify small molecule antagonists of the peroxisome proliferator-activated receptor gamma (PPARg) signaling pathway - cell viability counter screen (AID 743194); conditions: PPARg-bla HEK293H viability, CellTiter-Glo luminescence, 17 h, co-treated with 50 nM rosiglitazone; series mostly up to 62.6 µM; note: nearly all actives have a fitted effect of over 55% in size
Text: U.S. Tox21 Program National Center for Advancing Translational Sciences [NCATS] NIH Chemical Genomics Center [NCGC] U.S. Environmental Protection Agency [EPA] National Institutes of Environmental Health Sciences [NIEHS] National Toxicology Program [NTP] U.S. Food and Drug Administration [FDA] Tox21 Assay Overview: The peroxisome proliferator-activated receptors (PPARs) are lipid-activated transcription factors of the nuclear receptor superfamily with three distinct subtypes namely PPAR alpha, PPAR delta (also called PPAR beta) and PPAR gamma (PPARg). All these subtypes heterodimerize with Retinoid X receptor (RXR) and these heterodimers regulate transcription of various genes. PPAR-gamma receptor (glitazone receptor) is involved in the regulation of glucose and lipid metabolism. To identify the compounds that activate PPAR-gamma signaling, GeneBLAzer PPAR gamma UAS-bla HEK293H cell line (Invitrogen, Carlsbad, CA, USA) containing a beta-lactamase reporter gene under the control of an Upstream Activator Sequence (UAS) was used to screen the Tox21 compound library. The cytotoxicity of the Tox21 compound library against the PPARg-bla cell line was tested in parallel by measuring the cell viability using CellTiter-Glo assay in the same wells.
Tox21 Assay Protocol Summary: PPARg-bla cells were dispensed at 3000 cells/5uL/well in 1536-well black wall/clear bottom plates using a Multidrop Combi (Thermo Fisher Scientific, Waltham, MA) dispenser. After the assay plates were incubated at 37 C and 5% CO2 for 5 h, 23 nL of compounds dissolved in DMSO, positive controls or DMSO only was transferred to the assay plate by a Pintool station (Kalypsys, San Diego, CA), followed by addition of 1ul Rosiglitazone (50 nM, final concentration in the wells). The assay plates were incubated at 37 C for 17 h, and then 1 uL of LiveBLAzerTM B/G FRET substrate was added using a Bioraptr Flying Reagent Dispenser (FRD) workstation (Beckman Coulter, Indianapolis, IN, USA). The assay plates were incubated at room temperature for 1 h and fluorescence intensity was measured by an Envision plate reader (PerkinElmer, Shelton, CT). For cell viability readout that measures cytotoxicity, 4 ul/well of CellTiter-Glo reagent was added into the assay plates using a Flying Reagent Dispenser. After 30 min incubation at room temperature, the luminescence intensity in the plates was measured using a ViewLux plate reader (PerkinElmer).

Row | SMILES | outcome
1 | CC(C)=O | inactive
2 | O=S(=O)(O)c1cc(O)c2ccc(Nc3ccccc3)cc2c1 | inactive
3 | CC(C)OC(=O)CCCCC(=O)OC(C)C | inactive
4 | Cc1ccc(S(=O)(=O)O)c(C)c1 | inactive
5 | C=C(C)C(=O)OCCOP(=O)(O)OCCOC(=O)C(=C)C | inactive
6 | O=C1c2cccc3c2[C@H](CCC3)CN1[C@@H]1CN2CCC1CC2 | inactive
7 | CN(C)CCOCCO | inactive
8 | FC(F)(F)c1ccccc1-n1ccnc1 | inactive
9 | CCCC/C=C\CCCCCCCCCC=O | inactive
10 | CCOCCOCCOCC | inactive
11 | CC(S)C(=O)NCC(=O)O (stereo not given) | inactive
12 | O=C1c2ccccc2C(=O)N1CCl | inactive
13 | O=C(O)CCSSCCC(=O)O | inactive
14 | COC(=O)c1ccccc1C(=O)c1ccc(OCCN2CCCCC2)cc1 | inactive
15 | COc1ccc(S(=O)(=O)N2c3ccc(Cl)cc3[C@@](O)(c3ccccc3Cl)[C@H]2C(=O)N2CCC[C@@H]2C(N)=O)cc1OC | inactive
16 | CCOC(=O)c1ncn2c1CN(C)C(=O)c1cc(F)ccc1-2 | inactive
17 | CCCCCCCCC(=O)Cl | inactive
18 | CC(C)(C)NC(N)=O | inactive
19 | CC(C)NCC(O)COc1ccc(COCCOC(C)C)cc1 (stereo not given) | inactive
20 | CC(C)(C)c1nnc(NS(=O)(=O)c2ccc(N)cc2)s1 | inactive

Row | SMILES | outcome
21 | C=C(C)C(=O)OCc1ccccc1 | inactive
22 | CCCN1C[C@H](CSC)C[C@@H]2c3cccc4[nH]cc(c34)C[C@H]21 | inactive
23 | COc1cc(NS(=O)(=O)c2ccc(N)cc2)nc(OC)n1 | inactive
24 | CC(C)(C)c1cc(CCC(=O)NN)cc(C(C)(C)C)c1O | inactive
25 | CC(C)=CCOC(=O)c1ccccc1 | inactive
26 | Cc1cccc(C)c1OCC(C)N (stereo not given) | inactive
27 | C[C@@H]1O[C@@H](O[C@@H]2[C@@H](O)[C@H](OCCc3ccc(O)c(O)c3)O[C@H](CO[C@@H]3O[C@H](CO)[C@@H](O)[C@H](O)[C@H]3O)[C@H]2OC(=O)/C=C/c2ccc(O)c(O)c2)[C@H](O)[C@H](O)[C@H]1O | inactive
28 | CC(C)c1ccc2cc(C(C)C)ccc2c1 | inactive
29 | COc1cc2c(cc1OC)[C@@H]1CC(=O)[C@@H](CC(C)C)CN1CC2 | inactive
30 | Cc1c(I)c(=O)n(-c2ccccc2)n1C | inactive
31 | CC(C)(C)c1n[nH]c(=S)n(N)c1=O | inactive
32 | C=C(C)C(=O)OCCNC(C)(C)C | inactive
33 | Cc1cc(NC(=O)C2=C(O)c3ccccc3S(=O)(=O)N2C)no1 | inactive
34 | CC[C@H](C)C(=O)O[C@H]1C[C@H](O)C=C2C=C[C@H](C)[C@H](CC[C@@H](O)C[C@@H](O)CC(=O)O)[C@H]21 | inactive
35 | CN(C)C(=O)CNC(=O)Cc1ccccc1 | inactive
36 | Cc1[nH]cnc1-c1ccc(Cl)cc1 | inactive
37 | O=C(OCC(O)CO)c1ccccc1Nc1ccnc2c(C(F)(F)F)cccc12 (stereo not given) | inactive
38 | COCCc1ccc(OCC2CO2)cc1 (stereo not given) | inactive
39 | OCCC(F)(F)C(F)(F)C(F)(F)C(F)(F)C(F)(F)C(F)(F)C(F)(F)C(F)(F)F | inactive
40 | CC(C)C(=O)OCCc1ccccc1 | inactive

Reference: PubChem BioAssay (Tox21)
